Compound activity (PubChem)
Shown are actives, neighbours in structure and some others; about 19% of the full set was active somewhere.
IL1B secr inh = inflammasome signaling inhibition, IL-1 beta readout; THP-1 LPS/ATP IL-1B secretion, AlphaLISA, 16 h; stronger effect = lower value; activity change, % at 57.5 µM; 4.7% of 360,000 active; AID 743279; in the data active = activity change below about -50%; inconclusive = mostly about -30% to -49%
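Secreted IL-1B measured by AlphaLISA bead assay after 16 h compound exposure of THP-1 cells; compounds (final up to 57.5 uM) added 1 h before LPS (250 ng/mL) and ATP (1.25 mM) stimulation; lower signal means less secretion.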
HT1080-NT tox = kills 2HG-producing HT-1080-NT fibrosarcoma cells; AID 686970; HT-1080-NT fibrosarcoma viability, CellTiter-Glo ATP luminescence, 48 h; Potency, µM (titrated, usually from 46.1 µM), for inactives: at the highest dose activity, negative = less viability, most hits filed as cytotoxic; 1.6% of 360,000 active;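 note: NT is the 2HG producing partner of a matched IDH1 knockdown line; potency is the fitted concentration of half-maximal effect; 0% = DMSO-treated cells and -100% = media-only wells without cells; nearly all actives have a fitted effect of over 55% in size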
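Viability of the 2HG-overproducing fibrosarcoma line after 48 hours of compound exposure at 37 degrees C was determined by luminescence with CellTiter-Glo, and concentration-effect curves were then fitted and categorized.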
DT40 TDP1 CPT = growth inhibition of DT40 Tdp1-/-;hTDP1 cells with camptothecin (screen for TDP1 inhibitors) | chicken DT40 Tdp1-/-;hTDP1 cells + 20 nM CPT, ATP luminescence, 48 h | Potency, µM (highest dose often 46.2 µM), for the others: at the top dose activity change, negative = growth inhibition, actives largely listed as inhibitors | 12% of 420,000 active | AID 686979; note: potency is the fitted concentration of half-maximal effect; nearly all actives have a fitted effect of over 55% in size
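Chicken DT40 Tdp1-/- cells stably complemented with human TDP1 were seeded at 400 cells/well in medium containing 20 nM camptothecin, exposed to pin-transferred compounds, and grown at 37 °C for at least 48 hr. Viability was read as ATP luminescence.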
DT40 TDP1 no CPT = qHTS for Inhibitors of human tyrosyl-DNA phosphodiesterase 1 (TDP1): qHTS in cells in absence of CPT; DT40 Tdp1-/- hTDP1 cells, no CPT, ATP luminescence, 48 h; Potency, µM (series often up to 46.2 µM), without a hit: at the highest dose activity change, negative = growth inhibition, most hits filed as inhibitors; 15% of 420,000 active; note: potency is the fitted concentration of half-maximal effect; nearly all actives have a fitted effect of over 55% in size
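No-CPT arm: Tdp1-/-;hTDP1 DT40 cells (400/well) plus compounds, incubated ≥48 hr at 37 °C. Readout CellTiter-Glo luminescence.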
HT1080 IDH1KD tx = HT-1080 IDH1 knockdown cell toxicity (counter line). HT-1080 IDH1 knockdown viability, ATP luminescence, 48 h. Potency, µM (top dose mostly 46.1 µM), for the others: top-dose activity, negative = toxicity, most hits filed as cytotoxic. 2% of 360,000 active. AID 686971;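 note: potency is the fitted concentration of half-maximal effect; 0% = DMSO wells and -100% = cell-free medium wells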
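CellTiter-Glo luminescence after 48 h compound exposure at 37 degrees C of IDH1-knockdown HT-1080 cells in 5% FBS RPMI. %Activity scaled between DMSO wells and cell-free media wells, with curves fitted and assigned curve classes.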
The depositor's hits bear a star; ? = inconclusive; . = no result shown; ! = a repeat was not active; [ ] = remark or other dose. Unless noted, calls come from the whole dose curve; as a rule, active = well fitted curve in the direction sought with a large enough effect; inconclusive = small, poorly fitted or top-dose-only effect, or another doubt; inactive = no such curve, though single readings can be large; an effect the other way counts as inactive or inconclusive. Unless noted, % is set by controls: 0 for no effect and ±100 for the full control effect.

SMILES | IL1B secr inh | HT1080-NT tox | DT40 TDP1 CPT | DT40 TDP1 no CPT | HT1080 IDH1KD tx
COC(=O)C1=C(c2cccc(OCc3ccccc3)c2)C[C@@H]2CC[C@H]1N2C(=O)NCc1cccc(C(F)(F)F)c1 | ? | -4.0% | 20.6µM* | 16.4µM* | -7.0%
CC(C)(C#N)O[C@H]1OC(CO)C(O)C(O)C1O (stereo partly drawn) | . | . | -1.3% | 1.4% | .
O=C(Oc1ccccc1)N1CCC2(CCCN(C(c3ccccc3)c3ccccc3)C2)CC1 | . | . | 9.7% | -13.4% | .
COc1ccc(-n2c(CN3CCOCC3)nc3ccccc3c2=O)c(OC)c1 | -5.3 | 1.8% | ? | ? | 7.2%
O=C1NC(=O)C(=Cc2c(Cl)cccc2Cl)C(=O)N1 | -58.4* | -9.3% | 11.6µM* | 13µM* | -0.1%
Cc1ccc(Cn2cccc(C(=O)Nc3ccc4c(c3)OCCO4)c2=O)cc1 | . | . | 20.6µM* | 16.4µM* | .
CC1CCC2C(C)C(=O)OC3OC4(C)CCC1C32OO4 (stereo not drawn) | -13.1 | -15.5% | ? | 0.841µM*! | -23.8%
COC(=O)N1Cc2ccccc2-n2nncc2C1 | 8.0 | 7.2% | ? | ? | 16.5%
c1cnc(N2CC3(CCNCC3)C2)nc1 | . | . | 7.1% | -6.5% | .
CC(=O)C1CCC2C3CCC4=CC(=O)CC[C@@]4(C)C3CC[C@]12C (stereo partly drawn) | . | . | 13µM* | 14.6µM* | .
O=P(/C=C1\OCc2ccccc21)(Oc1ccccc1)Oc1ccccc1 | 0.0 | -3.1% | ? | ? | -1.0%
Clc1ccccc1CNC1CN2CCC1CC2 (stereo not drawn) | -3.3 | -1.6% | ? | -8.1% | 6.9%
CSCCC(c1nnnn1C1CCCC1)N1CCC(n2c(=O)[nH]c3ccccc32)CC1 (stereo not drawn) | -9.5 | 2.8% | ? | 23.1µM* | 1.3%
O=C(c1cc(-c2cccnc2)nc2ccccc12)N1CCC2(CC1)OCCO2 | 16.6 | -6.9% | -7.5% | -24.7% | -16.3%
N#Cc1c(Cl)nc(Cl)c2c1CCN(Cc1ccccc1)C2 | . | -0.1% | ? | 16.4µM* | ?
O=C(Nc1ccccc1)c1cc(C2CCCN(C(=O)C3CC3)C2)on1 (stereo not drawn) | 7.1 | -45.4% | ? | ? | 0.0%
NC1CC2CCCCC2CC1(O)c1ccccc1 (stereo not drawn) | -15.4 | 3.3% | -4.7% | ? | 2.4%
O=C1NC(=O)C(=Cc2ccc(Sc3ccccc3)o2)C(=O)N1 | -99.6* | 18.4µM* | ? | 14.6µM* | 13µM*
COC(=O)C1=C(c2cccc(OCc3ccccc3)c2)C[C@@H]2CC[C@H]1N2C(=O)NCc1ccc(OC)cc1 | -18.1 | -14.9% | 11.6µM* | 16.4µM* | -15.3%
O=c1c2ccccc2nc(/C=C\c2ccccc2[N+](=O)[O-])n1-c1ccccc1O | -98.0* | ? | ? | 23.1µM* | ?
COC(=O)C1=CO[C@@H](C)[C@H]2CN3CC[C@]4(C(=O)Nc5ccccc54)[C@@H]3C[C@H]12 | -13.9 | 9.2% | 8.2% | 4.8% | 2.4%
Cc1cccc(CN2C(=O)CN=C(c3ccccc3)c3ccccc32)c1 | . | . | 5.8µM* | 5.8µM* | .
CC(C)(C)n1nnnc1C(CCc1ccccc1)N1CCC(n2c(=O)[nH]c3ccccc32)CC1 (stereo not drawn) | ? | ? | 13µM* | 13µM* | ?
O=C1CN=C(c2ccccc2)c2cc(Cl)ccc2N1Cc1ccc(Cl)cc1 | . | . | ? | 14.6µM* | .
O=C1/C(=C\c2cccnc2)N2CCC1CC2 | ? | -3.6% | 2.1% | ? | 0.8%
SMILES | IL1B secr inh | HT1080-NT tox | DT40 TDP1 CPT | DT40 TDP1 no CPT | HT1080 IDH1KD tx
CC1OC(NCCc2ccccc2)C(O)C(O)C1O (stereo not drawn) | -6.3 | 13.2% | -3.8% | 4.7% | 16.0%
CCOC(=O)c1cnc2c(ccc3ccccc32)c1Nc1ccc(C(C)=O)cc1 | . | . | ? | 23.1µM* | .
COc1cccc(OP(=O)(Nc2ccccc2)Oc2cccc(OC)c2)c1 | ? | -29.7% | ? | -24.1% | -11.3%
CCOP(=S)(OCC)N1CC1 | -3.6 | -2.1% | 14.6% | 15.3% | -1.4%
O=C1NC(=O)C2(Cc3ccccc3N3CCOCC32)C(=O)N1c1ccccc1 (stereo not drawn) | 36.2 | ? | ? | ? | 17.8µM*
COC(=O)C1=C(c2cccc(OCc3ccccc3)c2)C[C@@H]2CC[C@H]1N2C(=O)NCc1ccc(OC)c(OC)c1 | -25.6 | -0.8% | 16.4µM* | 14.6µM* | -21.1%
CCC(CC)NC1CCCCC1OC (stereo not drawn) | 14.6 | 24.3% | 24.6% | -15.3% | 23.9%
COc1ccccc1N1CCN(Cc2cc(C)c(C)cc2O)CC1 | -20.2 | -11.4% | 23.1µM* | 20.6µM* | -8.8%
O=C1Nc2ccccc2C1Cc1nc2ccccc2c(=O)n1-c1ccccc1 (stereo not drawn) | 13.5 | 1.6% | ? | ? | 0.3%
Oc1ccc2c3c1O[C@H]1c4c(c5ccccc5n4Cc4ccccc4)C[C@]4(O)[C@H](C2)N(CC2CC2)CC[C@@]314 | . | . | 11.9µM* | 13.3µM* | .
COc1ccc(NC(=O)c2ccco2)cc1NC(=O)COc1cc(C)cc(C)c1 | . | . | 8.2µM* | 5.8µM* | .
O=Cc1c(C(=O)O)n(Cc2ccccc2F)c2ccccc12 | 60.3 | ? | -25.5% | -4.1% | -9.2%
O=S1(=O)N(Cc2ccccc2)CCCN1Cc1cccc(Cl)c1 | . | . | -2.6% | ? | .
CC(=NCCN1CCCCC1)c1c(O)[nH]c(=O)[nH]c1=O | 0.0 | -6.8% | -17.4% | -3.2% | -6.6%
c1cc2c(cc1C1OC[C@@H]3C(c4ccc5c(c4)OCO5)OCC13)OCO2 (stereo partly drawn) | . | . | -25.3% | ? | .
COC(=O)C1=C(c2cc3ccccc3o2)C[C@@H]2CC[C@H]1N2C(=O)N1CCOCC1 | 45.0 | 23.1µM* | 3.66µM* | . | ?
COc1ccc(-c2oc3cc(OC)ccc3c(=O)c2O)cc1 | . | . | 11.9µM* | 11.9µM* | .
O=Cc1cn(Cc2ccc(Br)cc2)c2ccccc12 | -13.5 | -14.9% | -10.5% | -26.3% | -11.8%
CC(=O)OC1CC[C@@]2(C)C(=CC(=O)C3C4CCC(OC(C)=O)[C@@]4(C)CCC32)C1 (stereo partly drawn) | 6.4 | 17.4% | -12.9% | ? | 9.9%
Cc1cccc(-n2c(CC3C(=O)Nc4ccc(C)cc43)nc3ccccc3c2=O)c1 (stereo not drawn) | . | . | ? | 20.6µM* | .
CCN1C[C@@]2(COC(=O)c3ccccc3N3C(=O)CC(C)C3=O)CC[C@H](OC)[C@]34C5C[C@@H]6[C@@H](OC)C[C@@](O)(C5[C@H]6OC)[C@@](O)(C13)[C@@H](OC)C24 (stereo partly drawn) | . | . | -6.3% | -0.4% | .
O=C(NC(=O)c1c(F)cccc1F)Nc1cc(Cl)c(F)c(Cl)c1F | -11.9 | 0.4% | -8.9% | ? | -1.7%
